Laboratory results from the supplement of paper PMC3334620.
Whole data set: some 33,000 sequences, median “E-score (-0.5 to 0.5)” near -0.021, cut for the highest 2% near 0.32. The list comes from a sample in which the highest values are over-represented; it also holds similar and randomly drawn sequences.

Target: T1, Zap1 (UniProt P47043)
T1 sequence: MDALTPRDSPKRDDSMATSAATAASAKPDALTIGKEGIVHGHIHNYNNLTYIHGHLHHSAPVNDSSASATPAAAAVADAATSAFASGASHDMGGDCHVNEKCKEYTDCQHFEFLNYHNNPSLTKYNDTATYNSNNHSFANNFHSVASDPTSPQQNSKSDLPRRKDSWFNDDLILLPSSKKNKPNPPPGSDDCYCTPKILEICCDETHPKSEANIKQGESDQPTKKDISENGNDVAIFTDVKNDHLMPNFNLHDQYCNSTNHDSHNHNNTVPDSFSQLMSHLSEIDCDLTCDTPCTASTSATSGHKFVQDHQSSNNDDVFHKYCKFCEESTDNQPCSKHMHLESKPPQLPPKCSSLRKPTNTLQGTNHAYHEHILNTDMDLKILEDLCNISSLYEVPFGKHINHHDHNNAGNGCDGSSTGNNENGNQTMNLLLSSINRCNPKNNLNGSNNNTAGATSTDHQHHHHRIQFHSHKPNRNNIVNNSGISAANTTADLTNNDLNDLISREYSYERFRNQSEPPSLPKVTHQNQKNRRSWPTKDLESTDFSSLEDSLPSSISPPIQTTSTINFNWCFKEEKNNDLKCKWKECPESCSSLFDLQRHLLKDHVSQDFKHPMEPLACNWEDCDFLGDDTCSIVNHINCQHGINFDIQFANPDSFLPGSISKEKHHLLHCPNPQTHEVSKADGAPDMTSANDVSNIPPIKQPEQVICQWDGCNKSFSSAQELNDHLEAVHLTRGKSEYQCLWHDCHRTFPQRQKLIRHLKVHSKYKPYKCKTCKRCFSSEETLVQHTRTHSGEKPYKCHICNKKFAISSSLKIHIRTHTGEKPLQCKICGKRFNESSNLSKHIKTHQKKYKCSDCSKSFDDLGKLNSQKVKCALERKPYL
Assay: PBM E-score (8-mer binding enrichment) (E-score (-0.5 to 0.5)); higher = stronger / more preferred TF binding
Details: protein concentration: 200 nM; construct: GST-full length
Method: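 Universal 'all 10-mer' protein binding microarrays (Agilent AMADID 015681) probed with GST-tagged S. cerevisiae TFs (full-length or DBD) made by in vitro transcription/translation (PURExpress), about 100-200 nM. Bound TF was detected with fluorescent anti-GST. Each ungapped 8-mer (which stands for itself and its reverse complement) is scored by the PBM enrichment score (E-score), a modified Wilcoxon-Mann-Whitney statistic from -0.5 to +0.5, computed with the Universal PBM Analysis Suite. Scale: above 0.35 generally sequence-specific binding.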

Sequence	PBM E-score
ACCCCAAA	0.337
GACAGTAA	0.0265
AGGGTCAG	0.24
CCTAGCAA	0.0808
TAACCCCA	0.424
ACGTCTAG	-0.0284
ATGGGGTG	0.143
AGGGTTCA	0.146
TGCCCTAA	-0.171
CGGAGTTC	0.0089
TCATGCGA	-0.00209
CGGTAACA	0.253
CTACCTGA	0.00976
AACCGGGG	-0.00821
AACCCAAT	0.187
GGAGGTCA	0.136
ACGTACCA	-0.0952
ATGAGGAC	-0.0846
ACGTAACC	0.411
CACCACCC	0.186
CGGTACTA	0.0114
AAGGTATT	0.199
GGTGATGA	0.338
GATGGGCC	-0.145
GCAACCCA	0.294

Sequence	PBM E-score
CCTTGGTC	0.0233
CTCGATCC	-0.0316
AAATACCT	0.128
CTCCTAAA	-0.147
GACTCGGA	-0.237
CACTCTGG	-0.151
CCCCTTGC	-0.0145
AGGTTGTG	0.349
AGCCTGTG	-0.29
CTAGCGAA	-0.221
ATAGCAGG	0.0205
CACAACAA	0.0567
AGTCTGAT	-0.0553
AAAAGGTG	0.173
AAACCCCT	0.188
AAAGGGTG	0.247
AACACCTA	0.0163
AAGGTTCA	0.054
CAAAACCC	0.349
AGCCTAAG	-0.216
GGAACAAA	0.111
CAACCAAA	0.213
GAGTAACA	0.135
TCCCTACA	-0.0805
AACGTTAC	0.111

Sequence	PBM E-score
AACCTTAT	0.312
CAAGGGCC	0.0489
AAGTGCTA	-0.303
GGCGGTTA	0.324
CATGACCA	0.284
CAACTAAG	-0.00117
AACCACTA	0.369
GCGTAACA	-0.135
ACCCTCGA	0.143
GGAGTTAA	0.029
ATGAGCAA	-0.0417
CAAGGGTC	0.355
GGTTATAA	0.471
AGCGCACT	-0.293
TGGTACAA	0.146
ACCCCATA	0.373
CAGGTCAG	0.0791
CAACCCCC	-0.212
AACCTCGT	0.322
ATAACCGC	0.459
ACCCGTAA	0.333
ACAACCCG	0.398
GCCCTCCA	-0.0877
CGCACAAC	0.122
CGGGTATA	0.317

Sequence	PBM E-score
AGCCTTGG	-0.208
CCAGTTTA	0.073
CACAACCC	0.414
CGCTGATA	-0.172
CGGTAATA	0.219
GAAGGAGA	-0.122
ACCCTAGA	0.359
ACGCGATC	-0.143
AACCGGTT	0.348
AACCCACA	0.331
CAATACCC	0.214
CCCTTGAG	0.33
ACCCACAC	0.225
TAAAGGAA	0.00829
AGGTGACA	0.0888
ACTCATGC	-0.147
GACCCCGA	0.244
GATAACTA	0.231
CTGGGTTC	0.0979
AACTTAAC	0.244
GAAGGTCA	0.232
ATACCAAA	0.153
CCCATAAA	0.161
GGCGACAC	-0.0969
CTTAACGA	-0.00709

Sequence	PBM E-score
AACCCTTA	0.457
GGTGGTGA	0.23
ACCAGGGA	-0.00163
ACCCGAAG	0.197
GACCTAGC	-0.0032
TCCTCACA	0.0409
ACACTGGC	-0.0599
GATAACGA	0.00419
ACATACCT	0.118
ACCGATAC	0.0986
CAATTGAC	-0.0961
GCTTCAAC	0.00654
TACCACTA	0.179
CAGCCCAC	-0.113
GACCCACC	0.245
AAGGTACA	0.223
AAAGGTTC	0.293
AGAAGAGA	-0.205
AATAACAC	0.107
CCACAAAA	0.237
GGGTACTA	0.335
AAGACTTA	-0.0811
AGTGACAC	-0.119
AAAGGGGA	-0.127
TACTTGCA	0.0221

Sequence	PBM E-score
AGAACCGG	-0.0565
GTCCTTAA	0.268
CTCCATGC	-0.229
CTAGTCTA	-0.0327
ACCCCTTC	0.234
ACTGTCGA	-0.0508
AGAGGTCG	0.304
CTTACAAA	0.0824
ACGATATC	0.0333
ACCGCAAG	0.153
CTAGGGTC	0.309
ATATGACG	-0.122
CCAGTGTA	-0.00071
CCCCTACA	-0.0402
CGTCATGA	0.0742
CCGCCCCC	-0.343
AAGGTAGA	0.106
GTCGCGAA	-0.0334
CAACGCGC	0.0876
AAATACCC	0.328
AACCCCAC	0.344
AGACAAAC	-0.0937
CGGAATCA	-0.0619
CTTATAAC	0.302
CAGGTCAC	0.195

Sequence	PBM E-score
CCAGGTTA	0.382
ATGGCCAT	0.332
GCCCTGTA	-0.0104
AAAGGTAG	0.247
ATTTCTCG	0.176
CCCTTGAC	0.193
AACCCCAA	0.377
AACCATAA	0.41
TAGATATA	0.172
AAGCATAA	0.0593
ACTGGTTA	0.405
CAATTCCG	-0.00437
GAGGTCAA	0.21
CGCGATGA	0.181
AACAGGGC	-0.0745
TAACCTAA	0.399
AAGAGATG	-0.16
AGAACCAA	0.148
GTGGTAAC	0.36
AGGCTTTG	-0.027
AACCCCCA	-0.0716
GTTGAACA	-0.15
CAAACCAC	0.0159
AAATCACT	0.0213
AATAACGA	-0.036

Sequence	PBM E-score
CAGGTTCC	0.0995
CAGGTAAC	0.254
ACCCCTTA	0.344
CGGTGACG	0.0241
AAATTCCT	-0.0586
AGCTACAT	-0.263
TAACCCGA	0.345
TGAACCCA	0.242
ATGGAGCC	-0.222
CCCCACCC	0.357
AACCATGA	0.357
AACTAATA	0.314
AATTAACC	0.327
AGAGTAAG	0.0042
GTTCAAAA	0.0198
GATCGTAC	-0.069
ATGAATGG	0.203
CGCATACG	-0.12
TACCCTGA	0.406
ACCCTACT	0.329
CGGTTACA	0.411
ATTGCGAA	-0.0714
CCGTAACC	0.471
AGGGTAAC	0.405
CAAGGAGC	-0.24

Sequence	PBM E-score
ATTATATA	0.207
CTTTTAAC	0.0885
GCCCACCA	-0.217
AGAGGGTA	0.29
CGAGGTCC	0.0996
GTATGATA	0.14
CCGTTACA	0.061
GGGTTTAA	0.242
CCAGGGCG	-0.178
ATTACCTA	0.216
CCAAAAGG	0.337
AGTGCGAA	-0.172
TATTATGA	0.00643
TCAGCGAA	-0.107
GAGAGCTA	-0.305
AAAAGCAG	-0.0944
AGGGTGAG	-0.118
AAACCATA	0.202
AGCAAAAG	-0.146
GATGGCAA	-0.0776
CACCATTA	0.037
CGATAACA	0.131
CAACCCAA	0.272
AGTTAACC	0.289
AAAAGGAT	0.0556

Sequence	PBM E-score
AAGGGGTG	0.167
AACCTCCA	0.0742
CCCATAAG	0.236
AGTAAGAT	-0.0474
TAGAGTCA	-0.166
CACAACCA	0.343
ACCCCTCA	0.267
GACTACCC	0.301
AAGTTACT	-0.0263
GAATGGAC	0.0207
AACTTGCT	-0.17
CGCGTCGC	-0.204
GAGAGAGC	-0.261
AAGGTAAG	0.0248
ACCTTAGG	0.216
ATAACCAT	0.457
TACCCAGA	0.265
ACCCCGAA	0.384
CGACGAAC	-0.0937
GTGTAACA	0.0444
GACGCGAA	-0.12
TTAGAGAA	-0.0471
CGTCTCAC	-0.107
AAGGTTAA	0.415
ACACTTGG	0.0219

Sequence	PBM E-score
CAACCGTA	0.0143
ACCTTATA	0.339
ACAATAGG	-0.0709
ACTTCTCT	-0.0321
GGATAACC	0.436
GCCTTTAA	0.0959
CGGGTCAA	0.163
AACCAACA	0.254
AACCCTCC	0.185
CAATGCAA	0.0301
AAGGTTTG	0.176
ACCCTTTA	0.415
GCTTTGAC	0.0804
ACGGCTCC	-0.198
GTTACAAA	0.343
CCACAGGG	0.1
GCCTTTTA	0.0912
TGACAAAA	0.152
GAGGTTAC	0.473
GGTATCAC	0.0481
AGGGTTGC	0.46
AGAGGTCA	0.41
GCCCAAAA	0.179
AGAAACCG	0.0611
AGTACCAC	0.208

Sequence	PBM E-score
AAAGGGTT	0.396
AGATACCC	0.325
CGGCGCAG	-0.253
CAAGCTCA	-0.197
AGAGCGAA	-0.124
CAATAACC	0.468
AGCTAAAC	-0.144
CGGTCTAC	-0.149
CAAGGGTG	0.262
ACGTGAGC	-0.116
GCCACAAC	0.212
CCAGGCCG	-0.0809
ACCTTTCT	0.372
GCCCACAC	-0.102
CGGTAACC	0.47
GGTTACGA	0.465
GTGGGTTA	0.404
GAGGGCAA	-0.0412
ACAGGTTA	0.398
GACCCCAA	0.172
ACCCCCAA	-0.0064
AGGTTAAT	0.315
GCCCAACC	-0.0373
CGAGGTGA	0.239
ACCTGAGT	0.0343

Sequence	PBM E-score
ACTAACCG	0.144
GTCTTAGA	0.0182
GATCAGAA	-0.106
CGTACCTA	-0.117
CGGTCCCA	-0.0137
AACCTAGG	0.232
CCTTATAG	0.262
GAAGCAAC	0.106
ATTGCCTG	-0.0833
AGGTCAAC	0.118
GACCCTGC	0.283
AGCTGTAG	-0.0501
AAGGGTTC	0.339
AAATAACA	0.0357
CCTTAAGG	0.411
GGTAACCA	0.461
ATTGGTTC	0.141
CATCTCTC	-0.0882
AGGTTACT	0.457
AGGGTAAG	0.373
AGGGTCAC	0.417
CAGGTTTA	-0.0228
CAGCGACA	-0.0507
AAAAGGTT	0.444
ATAGGTAG	0.172

Sequence	PBM E-score
GGGTTGCA	0.352
ACTAAAGA	0.00061
GCGCACAC	-0.234
TGTACCAA	0.0671
ACTCGAGG	0.0452
CAAGGTCA	0.386
CGCTCACG	-0.0384
GCACCTTA	0.112
GAAGGGTA	0.421
CACCCTGG	0.169
ATGGCCAG	0.268
AACGACCT	0.211
CTACCCTA	0.291
GTAATCAA	0.146
AGGTAAGA	0.125
AATAACGT	0.0381
AGGGTGAA	0.0968
ACATACCG	-0.00488
GAGGTACA	0.155
